# Measured values published in PubChem BioAssay (EPA / NIEHS).
# The source made the active and inactive calls. How the source made its calls: active means hit-call score of the fitted dose curve at least 0.9, where 1 is the maximum; inactive means score below 0.9.
# Experiments:
# [1] = IUF_NPC2c_oligodendrocyte_migration_120hr: Leibniz Research Institute for Environmental Medicine (IUF) 120-hour Neural Progenitor Cell Migration Assay for Oligodendrocyte Migration (NPC2c) (AID 2284297);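 further: O4-positive oligodendrocyte migration distance divided by radial glia migration distance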
# How it was run: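 Primary hNPC spheres migrating on extracellular matrix, exposed five days to a 7-point dilution series with solvent control. Oligodendrocyte migration was scored by high-content imaging of O4 immunostaining and expressed relative to radial glia distance.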
# [2] = IUF_NPC2a_radial_glia_migration_120hr: Leibniz Research Institute for Environmental Medicine (IUF) 120-hour Neural Progenitor Cell Migration Assay for Radial Glia Migration (NPC2a) (AID 2284298)
# How it was run: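 In this multiplexed test, fetal hNPC spheres migrate radially on poly-D-lysine/laminin in N2 medium (37C, 5% CO2, pH 7.2-7.6) under continuous compound exposure over five days. Migration is scored at 120 h from automated Hoechst nuclear imaging.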
# [3] = read-out: Epidermal growth factor receptor (EGFR), EGFR (gene 1956); assay: BSK_BE3C_EGFR: BioMAP Diversity Plus: BE3C Assay for Epidermal growth factor receptor (EGFR) Biomarker Activity (AID 2284281); conditions: primary human bronchial epithelial cells
# Procedure: BSK_BE3C is a cell-based, multiplexed-readout assay that uses bronchial epithelial cell, a human lung primary cell, with measurements taken at 24 hours after chemical dosing in a 96-well plate.BSK_BE3C_EGFR is an assay component measured in the BSK_BE3C assay. It measures EGFR antibody related to regulation of gene expression using ELISA technology.Data from the assay component BSK_BE3C_EGFR was analyzed at the endpoint, BSK_BE3C_EGFR, in the positive analysis fitting direction relative to DMSO as the negative control and baseline of activity. Using a type of binding reporter, gain or loss-of-signal activity can be used to understand protein changes. To generalize the intended target to other relatable targets, this assay endpoint is annotated to the 'kinase' intended target family, where the subfamily is 'receptor tyrosine kinase'.
# The levels of cell surface (or secreted, indicated by the prefix "s") biomarker endpoints were measured by ELISA. Overt cytotoxicity to cells in confluent adherent cultures (all systems other than the BT system) was assessed by measuring total protein levels using sulforhodamine B (SRB) staining in parallel cultures at the time of biomarker measurements, indicated as SRB endpoints. For proliferation assays for adherent cell types, individual cell types are cultured at sub-confluence and relative cell numbers quantified by SRB staining at time points optimized for each system (48 h: 3C and CASM3C systems; 72 h: BT and HDF3CGF systems; 96 h: SAg system). SRB was performed by staining cells with 0.1% SRB after fixation with 10% TCA and reading wells at 560 nm.Viability and proliferation of PBMC (T cells) was quantified by Alamar Blue reduction for the SAg and BT systems. […] Then, Alamar Blue (20 uL/well) (Invitrogen, Cat DAL1100) was added for 6 h, and the plates were read with a fluorescence microplate reader at 546/580 nm (excitation/emission). […] Plates were read after 6 h.
# KRT18 (gene 3875) = assay: BSK_BE3C_Keratin818: BioMAP Diversity Plus: BE3C Assay for Keratin 818 Biomarker Activity (AID 2284282); conditions: primary human bronchial epithelial cells
# How it was run: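 ELISA read-out of Keratin 8/18 in BE3C human bronchial epithelial cultures, 24 h post-dosing; positive-direction fit vs DMSO baseline.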
# [4] = read-out: Matrix Metallopeptidase 9 (MMP9), MMP9 (gene 4318); assay: BSK_BE3C_MMP9: BioMAP Diversity Plus: BE3C Assay for Matrix Metallopeptidase 9 (MMP9) Biomarker Activity (AID 2284283); conditions: primary human bronchial epithelial cells
# How it was run: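 Cells were dosed, incubated 24 h, then assayed for MMP-9 by ELISA; activity was fitted upward against DMSO. The system used human lung primary bronchial epithelial cells, with SRB total-protein staining run alongside for cytotoxicity.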
# [5] = read-out: Plasminogen activator inhibitor-1 (PAI1), SERPINE1 (gene 5054); assay: BSK_CASM3C_PAI1: BioMAP Diversity Plus: CASM3C Assay for Plasminogen activator inhibitor-1 (PAI1) Biomarker Activity (AID 2284284); conditions: primary human coronary artery smooth muscle cells;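 further: PAI-1 protein level measured by ELISA 24 h after dosing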
# [6] = read-out: Monocyte Chemoattractant Protein-1 (MCP1), CCL2 (gene 6347); assay: BSK_hDFCGF_MCP1: BioMAP Diversity Plus: hDFCGF Assay for Monocyte Chemoattractant Protein-1 (MCP1) Biomarker Activity (AID 2284285); conditions: primary human foreskin fibroblasts
# How it was run: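 MCP-1 ELISA readout was taken 24 hours after dosing primary human dermal fibroblasts in the hDFCGF system, with DMSO as baseline. Parallel sulforhodamine B staining of total protein tracked overt cytotoxicity.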
# [7] = read-out: Intercellular Adhesion Molecule 1 (ICAM1), ICAM1 (gene 3383); assay: BSK_hDFCGF_ICAM1: BioMAP Diversity Plus: hDFCGF Assay for Intercellular Adhesion Molecule 1 (ICAM1) Biomarker Activity (AID 2284287); conditions: primary human foreskin fibroblasts
# How it was run: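 ICAM-1 ELISA readout 24 h after dosing, DMSO as baseline, in human dermal foreskin fibroblast cultures. Cytotoxicity checked in parallel wells by SRB staining (0.1% SRB, 10% TCA fixation, 560 nm).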
# [8] = read-out: TIMP metallopeptidase inhibitor 2 (TIMP2), TIMP2 (gene 7077); assay: BSK_hDFCGF_TIMP2: BioMAP Diversity Plus: hDFCGF Assay for TIMP metallopeptidase inhibitor 2 (TIMP2) Biomarker Activity (AID 2284289); conditions: primary human foreskin fibroblasts
# How it was run: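 Primary human foreskin fibroblasts in the hDFCGF system, dosed for 24 h; TIMP-2 level measured by ELISA, fitted in the positive direction against DMSO; cytotoxicity checked in parallel by sulforhodamine B total protein staining.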
# [9] = read-out: Thrombomodulin, THBD (gene 7056); assay: BSK_LPS_Thrombomodulin: BioMAP Diversity Plus: LPS Assay for Thrombomodulin Biomarker Activity (AID 2284296)
# How it was run: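 Thrombomodulin on the surface of LPS-activated endothelial/PBMC co-cultures was quantified by ELISA at 24 hours post-dosing, with DMSO as baseline. Parallel SRB total-protein staining flagged overt cytotoxicity.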
smiles,measurement,setting,value
CC1(C)[C@H](C(=O)O[C@H](C#N)c2cccc(Oc3ccccc3)c2)[C@@H]1/C=C(\Cl)C(F)(F)F,outcome,[1],inactive
same,outcome,[2],inactive
CCOCn1c(-c2ccc(Cl)cc2)c(C#N)c(Br)c1C(F)(F)F,outcome,[1],inactive
same,AC50,[2],63.4 µM (active)
OC(Cc1ccccc1Cl)(Cn1[nH]cnc1=S)C1(Cl)CC1 (configuration not stated),outcome,[1],inactive
same,AC50,[2],43 µM (active)
O=S1OC[C@@H]2[C@H](CO1)[C@]1(Cl)C(Cl)=C(Cl)[C@@]2(Cl)C1(Cl)Cl (some centres not stated),outcome,[1],inactive
same,outcome,[2],inactive
CCCCOC(=O)COC(=O)c1ccccc1C(=O)OCCCC,outcome,[3],inactive
same,outcome,KRT18 (gene 3875),inactive
same,outcome,[4],inactive
same,outcome,[5],inactive
same,outcome,[6],inactive
same,outcome,[7],inactive
same,outcome,[8],inactive
same,outcome,[9],inactive [primary human HUVEC with PBMC]
CS(=O)(=O)c1ccc(C(=O)C2C(=O)CCCC2=O)c(Cl)c1COCC(F)(F)F,outcome,[1],inactive
same,outcome,[2],inactive
CC(C)[C@@H](Nc1ccc(C(F)(F)F)cc1Cl)C(=O)OC(C#N)c1cccc(Oc2ccccc2)c1 (some centres not stated),outcome,[1],inactive
same,outcome,[2],inactive
OCCCCO,outcome,[3],inactive
same,outcome,KRT18 (gene 3875),inactive
same,outcome,[4],inactive
same,outcome,[5],inactive
same,outcome,[6],inactive
same,outcome,[7],inactive
same,outcome,[8],inactive
same,outcome,[9],inactive
O=C(Cc1ccccc1)OCCc1ccccc1,outcome,[3],inactive
same,outcome,KRT18 (gene 3875),inactive
same,outcome,[4],inactive
same,outcome,[5],inactive
same,outcome,[6],inactive
same,outcome,[7],inactive
same,outcome,[8],inactive
same,outcome,[9],inactive
CNC(=O)CSP(=O)(OC)OC,outcome,[1],inactive
same,outcome,[2],inactive
Cc1cc(C(F)(C(F)(F)F)C(F)(F)F)ccc1NC(=O)c1cccc(I)c1C(=O)NC(C)(C)CS(C)(=O)=O,outcome,[1],inactive
same,outcome,[2],inactive
Cc1ccccc1OP(=O)(Oc1ccccc1C)Oc1ccccc1C,outcome,[1],inactive
same,AC50,[2],10 µM (active)
